# PubChem BioAssay AID1851 (National Center for Advancing Translational Sciences (NCATS), 2009)
# Values joined by “and” are separate entries in the source; they are usually repeats but may differ in a detail not shown here. Equal values may be shown once. The campaign covered roughly 16,000 compounds. About 2,600 (16%) were called active. About 20% were inconclusive and are not listed. Calls follow the shape of the dose curve; as a rule, active = well fitted curve in the direction sought with a large enough effect; inconclusive = small, poorly fitted or top-dose-only effect, or effect the other way; inactive = no such curve, though single readings can be large or run the other way. The list is a sample of the results.
# Target: Cytochrome P450 2D6 (Homo sapiens) (UniProt P10635)
# Test: Cytochrome panel assay with activity outcomes
# Settings: recombinant CYP, pro-luciferin dealkylation, luminescence, p450-cyp2d6; series mostly up to 57.1 µM; activity, negative = inhibition: at the top concentration
# % is scaled to controls: 0 for no effect and ±100 for the full control effect.
# Sequence of Cytochrome P450 2D6 (Homo sapiens) (P10635 whole entry, looked up): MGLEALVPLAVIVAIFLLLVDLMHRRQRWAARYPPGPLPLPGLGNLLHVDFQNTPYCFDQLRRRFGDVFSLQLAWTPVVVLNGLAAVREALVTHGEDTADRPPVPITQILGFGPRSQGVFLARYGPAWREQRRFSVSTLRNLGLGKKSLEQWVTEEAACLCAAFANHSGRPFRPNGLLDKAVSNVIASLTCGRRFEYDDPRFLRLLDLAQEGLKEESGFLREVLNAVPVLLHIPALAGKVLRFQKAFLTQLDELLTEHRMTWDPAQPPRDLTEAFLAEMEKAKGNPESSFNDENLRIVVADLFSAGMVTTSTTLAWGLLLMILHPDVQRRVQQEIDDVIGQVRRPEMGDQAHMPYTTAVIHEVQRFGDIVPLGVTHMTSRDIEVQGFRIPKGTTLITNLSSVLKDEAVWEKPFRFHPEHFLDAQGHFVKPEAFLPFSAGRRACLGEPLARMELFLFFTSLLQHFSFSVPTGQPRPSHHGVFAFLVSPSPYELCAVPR
SMILES,"activity, negative = inhibition",AC50
COc1ccc(-n2c(=O)c(-c3cc(F)cc(F)c3)nc3cnc(N4CCNCC4)nc32)cc1,9.29% (inactive),
COc1ccc(C(=O)N2CCC3(CCN(Cc4cc(C(F)(F)F)cc(C(F)(F)F)c4)CC3)CC2)cc1,5.59% (inactive),
Cc1c(Cl)cccc1NC(=O)C[C@H]1Sc2ccccc2NC1=O,-12% [at 11.4 µM] (inactive),
CCN1C(=O)[C@H]2[C@H]3[C@H](O)[C@H](O)C/C(=N/OCC(C)C)[C@@H]3CC[C@@H]2C1=O,8.5% [at 11.4 µM] (inactive),
CC1(C)OC(=O)N(Cc2ccco2)C1(C)O (configuration not stated),0.289% (inactive),
CN(C)CCNC(=O)C(C(=O)c1ccc(F)cc1)n1ccccc1=O (configuration not stated),-5.55% (inactive),
CN(Cc1ccccc1)Cn1ccnc1,,0.794 µM (active)
O=C(O)CC12C[C@H]3C[C@@H](CC(O)(C3)C1)C2,1.29% [at 11.4 µM] (inactive),
O=C(NCC1COc2ccccc2O1)C1C2C=CC3(CN(Cc4cccs4)C(=O)C13)O2 (configuration not stated),,14.1 µM (active)
c1ccc(CNc2ccnc(-c3ccc4c(c3)OCO4)n2)cc1,,1.58 µM (active)
CC(C)NC[C@@H](O)c1ccc(O)c2ncccc12,-18.5% [at 11.4 µM] (inactive),
Cc1ccc(NC(=O)CCC(=O)NNS(=O)(=O)c2ccccc2)c(C)c1,-2.14% (inactive),
O=C(CSCc1ccccc1)Nc1ccc(S(=O)(=O)N2CCOCC2)cc1,,6.31 µM (active)
Nc1c(-c2cccs2)cnn1-c1nc(-c2ccc(F)cc2)cs1,14.5% (inactive),
O=C(O)C1=C/C(=C(/c2ccccc2)c2cc(C(=O)O)c(O)c3ccccc23)c2ccccc2C1=O,14% [at 11.4 µM] (inactive) and -3.21% [at 11.4 µM] (inactive),
CCCC/C=C/C(NC(=O)Oc1cccc(C(F)(F)F)c1)c1ccccc1 (configuration not stated),,1 µM (active)
O=C(O)c1cc(-c2ccc3cc4c(cc3c2)OCO4)nc2ccccc12,-6.77% [at 11.4 µM] (inactive),
NCCSCc1ccccc1Cl,,3.16 µM (active)
COC(=O)c1scc(C)c1NC(=O)Cc1ccccc1,-2.62% (inactive),
Cc1ccc(OCC(=O)NNC(=O)CCC(=O)Nc2ccc(C)cc2C)cc1,1.32% (inactive),
COc1ccc(CCNC(=O)Cn2c(=O)oc3ccccc32)cc1OC,-18.7% (inactive),
CC(Oc1ccccc1)C(=O)Nc1nc2c(s1)C(=O)CC(C)(C)C2 (configuration not stated),-26.1% (inactive),
COc1ccc2c(c1)c(=O)oc1c(C)c(OCC(=O)N3CCc4ccccc4C3)ccc12,-30.9% (inactive),
CN(Cc1ccco1)c1ncnc2ccc(-c3cccc(NS(C)(=O)=O)c3)cc12,,20 µM (active)
CCc1cc[n+](-c2nc3ccccc3nc2C(=C=[N-])C#N)cc1,-20.7% (inactive),
O=C(O)c1ccc(Sc2nnnn2-c2ccccc2)c([N+](=O)[O-])c1,-11.6% (inactive),

SMILES,"activity, negative = inhibition",AC50
Cc1cnc(CNc2cc(-c3ccccc3C(F)(F)F)ncn2)cn1,3.41% (inactive),
Cc1ccccc1Oc1ncnc2oc(-c3ccccc3)cc12,-13.1% (inactive),
O=C(c1coc2ccccc2c1=O)N1CCN(c2cccc(C(F)(F)F)c2)CC1,-4.44% (inactive),
Cc1ccc(C)c(NC(=S)N(CCc2nc3cc(C)c(C)cc3[nH]2)Cc2cccnc2)c1,,1 µM (active)
Cc1cc(C)c(C#N)c(OCC(=O)c2ccc(Br)cc2)n1,-21.2% (inactive),
Cc1nnc(SCC(=O)Nc2nccs2)[nH]c1=O,4.05% (inactive),
Cc1sc2ncn(CC(=O)NCCCC(=O)N3CCN(c4ncccn4)CC3)c(=O)c2c1C,0.039% (inactive),
O=c1cc(CSc2nnc(-c3cccnc3)n2-c2ccccc2F)nc2sccn12,-22% (inactive),
Cc1c(NC(=O)NC(C)N2C(=O)C3C4C=CC(C4)C3C2=O)c(=O)n(-c2ccccc2)n1C (configuration not stated),2.58% (inactive),
O=c1ncn(-c2ccccc2F)c2ncccc12,23.3% (inactive),
CCC(=O)Nc1nonc1-c1nc2ccccc2n1N(C(=O)CC)C(=O)CC,2.61% (inactive),
Cc1ccc(NC(=S)N2CCN(CCN3C(=O)c4cccc5cccc(c45)C3=O)CC2)cc1,-15.8% (inactive),
CC(=O)Nc1ccc2c(c1)OCCO2,10.2% (inactive),
N#Cc1c(NC(=O)CCC(=O)O)ccc2ccccc12,7.11% [at 11.4 µM] (inactive),
CNc1nc(Cl)nc(NC(C)(C)C)n1,22.1% (inactive),
COc1ccc(CSc2nnnn2C)cc1[N+](=O)[O-],-1.53% (inactive),
COC(Cc1nnc(SC)n1-c1ccc(Cl)cc1)OC,-0.686% (inactive),
CCc1cc2c(=O)n(-c3ccccc3)c(=S)[nH]c2s1,-4.86% (inactive),
Cc1cc(Oc2ccccc2)nc(NCc2ccccc2)n1,-4.44% (inactive),
CN(Cc1ccco1)c1ncnc2ccc(-c3ccccc3Cl)cc12,,7.94 µM (active)
CCCCCCN(CCCCCC)C(=O)Cc1c(-c2ccc(F)cc2)[nH]c2ccccc12,-3.8% (inactive),
CC(=O)OC[C@@H]1O[C@H](C/C=N\OC[C@@H](O)COCc2ccco2)C=C[C@@H]1OC(C)=O,-5.26% [at 11.4 µM] (inactive),
O=C1[C@H]2[C@H]3[C@H](O)[C@H](O)C/C(=N/OC[C@@H](O)COCc4ccco4)[C@@H]3CC[C@@H]2C(=O)N1C[C@@H]1CCCO1,3.77% [at 11.4 µM] (inactive),
Cc1cc(C(=O)N/N=C/c2cccc(OC(=O)c3ccco3)c2)n[nH]1,,17.8 µM (active)
COc1cccc(Nc2ncc3nc(-c4ccc(F)cc4)c(=O)n(CCC#N)c3n2)c1,-3.04% (inactive),
Cc1ccc(-c2cc(C(F)F)n3ncc(C(=O)Nc4c(C)nn(Cc5c(Cl)cccc5Cl)c4C)c3n2)cc1,-10.1% (inactive),

SMILES,"activity, negative = inhibition",AC50
CN(C)c1ccc(-c2nccc(Nc3ccc(F)cc3)n2)cc1,,20 µM (active)
CC(/C=C/c1ccco1)=N/NC(=O)c1ccccc1Cl,-12.5% (inactive),
Cc1ccc(C)c(NC(=O)C2CC3c4ccccc4C2c2ccccc23)c1 (configuration not stated),,0.2 µM (active)
COc1ccc(-n2nc3cc(C)c(NC(=S)NC(=O)c4ccccc4C)cc3n2)cc1,6.83% (inactive),
NC(=NC1C2CC3CC(C2)CC1C3)Nc1ccc(I)cc1 (configuration not stated),,0.0398 µM (active)
O=C(c1cc(C(F)(F)F)cc(C(F)(F)F)c1)N1CCC[C@@]2(CCN(c3ccncc3)C2)C1,-8.86% (inactive),
CN(C)Cc1cc(O)c(O)c(CN(C)C)c1,1.36% [at 11.4 µM] (inactive),
FC(F)(F)c1cc(C(F)(F)F)c2ccc(N/N=C/c3cccc(Cl)c3)nc2n1,13.3% (inactive),
CCOC(=O)N1CCN(C(=O)CSCc2nc(-c3ccccc3F)oc2C)CC1,6.39% (inactive),
Cn1c(SCC(=O)NC2CC2)nnc1-c1cccc(NC(=O)c2ccccc2F)c1,-21% (inactive),
COc1ccc(-n2c(=O)c(-c3cn(C)c4ccccc34)nc3cnc(OC)nc32)cc1,-8.38% (inactive),
COc1ccc(NC(=O)CSc2ccc3c4c(cccc24)C(=O)c2ccccc2-3)cc1,-17.2% (inactive),
O=S(=O)(Nc1ccc(Cc2ccncc2)cc1)c1ccc(Br)cc1,,0.631 µM (active)
COCCCNC(=O)CN(c1ccc(OC)cc1)S(=O)(=O)c1ccc(NC(C)=O)cc1,-0.214% (inactive),
CC(=O)OC[C@@H]1O[C@H](C/C=N\O[C@@H](C)c2cc(-c3c(C)cc(C)cc3C)no2)C=C[C@@H]1OC(C)=O,-0.786% [at 11.4 µM] (inactive),
O=C(NCc1ccccc1Cl)C1CCN(S(=O)(=O)N2CCC3(CC2)OCCO3)CC1,-3.92% (inactive),
CC1Cc2ccccc2N1C(=O)C1CCCCN1S(=O)(=O)c1ccccc1 (configuration not stated),-9.53% (inactive),
Cc1cccc(NC(=O)C23CCC(C)(C2Br)C3(C)C)c1 (configuration not stated),-22.6% (inactive),
COC(=O)Cn1c(=O)c2c(nc(Br)n2Cc2ccccc2Cl)n(C)c1=O,-4.28% (inactive),
O=C(Nc1ccc(F)cc1)c1ccc(-n2ccnc2)nc1,,0.178 µM (active)
O=C(NCC(=O)N(c1ccccc1)C(C(=O)NC1CCCC1)c1cccnc1)c1cccs1 (configuration not stated),-6.98% (inactive),
N#Cc1c(-c2ccccc2)ccnc1Oc1ccccc1,-8.61% (inactive),
N#CC1=C(N)OC2=C(CC/C2=C\c2ccccc2)C1c1ccccc1 (configuration not stated),-7.69% (inactive),
Cc1cc2nnc(SCC(=O)N3CCN(c4ccccc4)CC3)n2c(N)n1,3.62% (inactive),
CC(=O)N(C)c1nnc(-c2cnccn2)s1,-3.93% (inactive),

SMILES,"activity, negative = inhibition",AC50
CCCN[C@@H](C)C(=O)Nc1c(C)csc1C(=O)OC,-8.72% [at 25.6 µM] (inactive),
O=C(Nc1ccccc1)N1CCC2(CC1)CCN(C(=O)c1cnccn1)CC2,1.86% (inactive),
O=S(=O)(c1ccccc1)c1cnn2c(C(F)(F)F)cc(-c3ccc(F)cc3)nc12,-27.4% (inactive),
CCc1ccc2c(c1)cc(CN(C(=S)Nc1cccc(C)c1)C1CC1)c1nnnn12,-0.638% (inactive),
Oc1ccc(Br)cc1CNn1cnnc1,22.7% (inactive),
CCSc1ccc2c(c1)N(CCCN1CCN(C)CC1)c1ccccc1S2,,2.51 µM (active)
CC(=O)CC(=O)Nc1ccc2ccccc2c1,15.5% [at 11.4 µM] (inactive),
Fc1ccccc1OCCCCCCN1CCCC1,,14.1 µM (active)
CN(Cc1ccco1)c1cc(-c2ccccc2Cl)ncn1,-15.6% (inactive),
CC(=O)/C=C/c1ccc2ccccc2n1,-25.2% (inactive),
Cc1cccc(C)c1NC(=O)N1CCC(N2CCCCC2)CC1,-13.6% (inactive),
COc1ncnc(NS(=O)(=O)c2ccc(N)cc2)c1OC,-2.5% [at 25.6 µM] (inactive),
CN(C)Cc1ccccc1-c1cc(Nc2ccccc2)ncn1,,12.6 µM (active)
CCc1ccc(OCC(=O)NC(=S)Nc2ccc(F)cc2)c(Br)c1,-16.7% (inactive),
Cc1ncsc1C(=O)N1N=C2/C(=C/c3ccccc3)CCCC2C1c1ccccc1 (configuration not stated),3.61% (inactive),
CCOc1cc(C2NN=C(c3ccccc3)S2)ccc1OCc1ccccc1Cl (configuration not stated),11.3% (inactive),
CN(Cc1ccccc1)C(=O)CC(c1ccccc1)c1cc(Cl)ccc1O (configuration not stated),,8.91 µM (active)
CC(C)c1ccc2c(c1)C(c1ccc(N3CCOCC3)cc1)=NNC(c1cccs1)=N2,,7.08 µM (active)
O=C(O)c1cc(-c2ccncc2)nc2ccccc12,8.68% [at 11.4 µM] (inactive),
Cc1ccc(C(CC(N)=O)c2ccco2)cc1 (configuration not stated),1.48% (inactive),
O=C(C[C@@H](c1ccccc1)N1CCCCC1)c1ccccc1,-19.2% [at 11.4 µM] (inactive),
COc1ccccc1N(CC(=O)NCC1CCCO1)C(=O)CNS(=O)(=O)c1ccc(C)cc1 (configuration not stated),-4.47% (inactive),
CN1CCN(c2ccnc(-c3cccc(NS(C)(=O)=O)c3)n2)CC1,-0.74% (inactive),
O=C(Nc1ccccc1)c1ccccc1CC[N+](=O)[O-],7.91% (inactive),
